Screening data as filed in PubChem.
TDP-43 yeast inh = qHTS of TDP-43 Inhibitors | TDP-43 expressing yeast growth rescue, BacTiter-Glo, 24 h | Potency, µM (highest dose often 46.1 µM), for inactives: at the highest dose growth rescue (activation), usual class: activators | hit rate 1.8% among 410,000; further: % of control where 0% means no effect; nearly all actives have a fitted effect of over 50% in size
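Readout is BacTiter-Glo luminescence of cell growth, so inhibitors register as activators. TDP-43-expressing yeast at OD600=0.02 in galactose medium, after raffinose pregrowth to mid-log, were incubated with compound for 24 hr at 30 deg C.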
Abeta yeast res = qHTS for compounds that reverse cellular toxicity of Amyloid beta (A-beta) peptide in yeast: Primary Screen | Potency, µM (titrated, usually from 46.1 µM), actives largely listed as activators | yeast expressing A-beta42, growth rescue, OD600, 48 h; response scale: 0% DMSO, 100% iron-clioquinol control | hit rate 0.063% among 410,000; further: nearly all actives have a fitted effect of over 55% in size
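Yeast growth medium received pinned compounds, then yeast cells expressing toxic A-beta were added; plates incubated at 30 C for 48 hr. Growth read as absorbance at 600 nm, normalized to DMSO and equimolar FeCl3 plus clioquinol controls.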
Mito fusion yeast = qHTS Assay for Small Molecule Inhibitors of Mitochondrial Division or Activators of Mitochondrial Fusion; Potency, µM (top dose mostly 46.1 µM), for inactives: at the highest dose growth rescue (activation), usual class: activators; AID 485298, 2010; hit rate 0.23% among 320,000; S. cerevisiae fusion-defective mutant growth rescue, CellTiterGlo 48 h; further: % of control where 0% means no effect; nearly all actives have a fitted effect of over 45% in size
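Luminescent cell viability in 1536-well qHTS format served as the measure of rescued growth in ts fusion-mutant S. cerevisiae cultured on non-fermentable YPEG for 48 hours at 37C.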
FUS yeast rescue = qHTS for Suppressors of FUS Proteinopathy: Primary screen using FUS-linked yeast assay; S. cerevisiae FUS-expressing, growth rescue, OD600, 24 h; AID 1347120, 2019; Potency, µM (doses to about 76.6 µM), most hits filed as activators; hit rate 0.24% among 390,000;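 further: plate controls were DMSO vehicle for no effect and reference control for full effect; nearly all actives have a fitted effect of over 55% in size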
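Restored growth of FUS-toxic S. cerevisiae, read as 600 nm absorbance after 24 h at 30C in galactose medium (starting OD 0.005). Controls CP55940 and DMSO.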
aSyn yeast inh = qHTS of alpha-syn Inhibitors | Yeast expressing alpha-synuclein, growth rescue, BacTiter-Glo, 24 h | Potency, µM (series often up to 46.1 µM), inactives show at the top dose growth rescue (activation), usual class: activators | hit rate 0.14% among 370,000 | AID 652106, 2013; further: % of control where 0% means no effect; nearly all actives have a fitted effect of over 65% in size
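Galactose-induced alpha-syn yeast (OD600=0.02, raffinose-pregrown) + pinned cpd, 24 hr, 30 deg C; growth by BacTiter-Glo luminescence. Growth restoration scores as activation.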
ERG Ets-DNA blk = qHTS for Small Molecule Inhibitors of the ERG Ets/DNA interaction | Transcriptional regulator ERG (Homo sapiens), P11308 | fluorescence polarization, His-ERG Ets domain / labelled DNA | Potency, µM (titrated, usually from 76.9 µM), for inactives: top-dose FP activity, negative = inhibition, usual class: inhibitors | hit rate 0.028% among 370,000 | AID 624246, 2012; active means well fitted inhibition curve with a large enough effect in the polarisation, with a control signal flat; inconclusive means small, poorly fitted or top-dose-only effect, or effect the other way, or a change in a side signal; inactive means no such curve, though single readings can be large or run the other way; the % refers to the polarisation;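 further: polarization taken with two DNA probes labelled with fluorescein and Texas red; % of control where 0% means no effect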
Target sequence (P11308 whole entry, looked up, the tested form may be a part): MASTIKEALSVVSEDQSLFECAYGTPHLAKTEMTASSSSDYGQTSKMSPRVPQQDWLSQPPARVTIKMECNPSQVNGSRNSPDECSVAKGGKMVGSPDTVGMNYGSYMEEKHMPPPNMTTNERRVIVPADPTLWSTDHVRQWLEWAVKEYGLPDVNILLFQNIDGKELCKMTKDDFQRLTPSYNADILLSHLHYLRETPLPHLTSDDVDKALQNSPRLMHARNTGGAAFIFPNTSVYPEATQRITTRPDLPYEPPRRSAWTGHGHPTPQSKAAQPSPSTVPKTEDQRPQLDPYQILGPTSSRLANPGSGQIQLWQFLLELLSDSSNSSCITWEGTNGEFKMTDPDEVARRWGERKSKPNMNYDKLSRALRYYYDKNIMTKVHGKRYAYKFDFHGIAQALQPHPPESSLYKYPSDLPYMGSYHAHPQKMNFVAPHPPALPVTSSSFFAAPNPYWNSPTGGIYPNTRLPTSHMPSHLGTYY
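His-tagged ERG Ets domain (1 uM in the protein solution; 300mM KCl, 50mM Tris-HCl, 1mM EDTA, 1mM DTT, pH 7.5) received compound, then a probe mix of 5 nM fluorescein-DNA and 100nM Texas-615-DNA. Fluorescence polarization was read for both dyes.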
An asterisk follows results filed as active; i = inactive; ? = inconclusive; . = no result given; ! = a repeat was not active; [ ] = another dose, or the depositor's remark. Only some compounds are listed: those with a hit (about 2.2% of all), similar ones and a draw of the others. Unless noted, the call rests on the fitted dose curve; in most records, active means well fitted curve in the direction sought with a large enough effect; inconclusive means small, poorly fitted or top-dose-only effect, or another doubt; inactive means no such curve, though single readings can be large; an effect the other way counts as inactive or inconclusive. Potency means the concentration at half of the fitted maximal effect.

SMILES	TDP-43 yeast inh	Abeta yeast res	Mito fusion yeast	FUS yeast rescue	aSyn yeast inh	ERG Ets-DNA blk
CC(C)CCNC(=O)CCCOc1ccccc1	9%	i	1%	i	-2%	6%
COc1ccc(OC)c(C(=O)c2ccc([N+](=O)[O-])cc2)c1	-20%	i	.	i	12%	-6%
Cc1ccc(OCC(=O)Nc2nc(-c3ccccn3)cs2)c(C)c1	?	i	0%	i	22µM*	2%
Cc1ccc(S(=O)(=O)N2CCC(C)CC2)c([N+](=O)[O-])c1	18µM*	i	-1%	i	14%	?
O=C(O)c1ccc(C2CCCCC2)cn1	13µM*	i	-8%	i	?	-9%
CC(C)c1cnc2c(c1SCC(=O)Nc1cccc(F)c1)c(=O)n(C)c(=O)n2C	35µM*	i	.	i	.	3%
Cc1cc(C)c2c(c1)c(C)cc1nnc(SCC(=O)c3ccccc3)n12	11%	i	.	i	.	-3%
Fc1ccc2[nH]c3c(c2c1)CN(C(=S)NCc1ccccc1)CC3	16µM*	?	?	i	-28%	13%
O=C(CNS(=O)(=O)c1cc2ccccc2s1)N1CCN(c2ccccn2)CC1	.	.	.	i	.	.
CCSc1nc(CC)c2c(c1C#N)CCCC2	17%	i	8.9µM*	i	9%	4%
CC(C)Sc1cc(N2CCCC2)nc(-c2ccccc2)n1	28%	i	-5%	i	-2%	-5%
Cc1nn(-c2ccccn2)c2c1-c1nc(N)sc1CC2	.	.	.	.	13µM*	.
COc1ccc2oc(=O)cc(CN3CCN(c4ccccc4F)CC3)c2c1	6%	i	.	i	.	2%
Cc1ccc(-n2c(=O)c3c4c(sc3n(Cc3ccccc3F)c2=O)CCC4)cc1C	5%	i	.	i	.	10%
Cc1ccc(Cl)cc1NC(=O)COC(=O)C1CCCC1	19%	5.6µM*	8%	i	-5%	-5%
Cc1sc(NC(=O)CCC(=O)O)c(C(N)=O)c1-c1ccccc1	12%	i	1%	i	-20%	-1%
O=C(NNc1ccccc1)Nc1cc(Cl)ccc1Cl	?	i	.	i	10%	-9%
C=C(C)Cn1c(=O)c2c(nc3n2CCN3c2ccc(CC)cc2)n(C)c1=O	21%	i	.	i	.	3%
Cc1ccc(Cn2cc(CCC(=O)NC3CCC(C)CC3)c3ccccc32)cc1 (centres undefined)	1%	i	.	i	.	1%
CC1(OC(=O)c2ccco2)C(=O)C=C2C=C(C3CC3)OC=C2C1=O (centres undefined)	11µM*	i	.	i	-12%	?
COC(=O)c1ccc(/C=C(\C#N)C(=O)NC(C)c2ccccc2)cc1 (centres undefined)	13µM*	i	-4%	i	?	-1%
CCCS(=O)(=O)NCCc1sc2nc(-c3ccc(F)cc3)nn2c1C	24%	i	.	i	.	1%
CC[n+]1c(/C=C/C=C2/N(C)c3ccccc3C2(C)C)sc2ccccc21	.	.	-40%	.	-82%	.
COc1ccc(-c2cc(C(F)(F)F)nc(SCCC(=O)Nc3ccc(O)cc3)n2)cc1	5%	i	.	i	3%	-1%
COc1ccc(C2=CC(=O)CC(c3ccc(F)cc3)C2)cn1 (centres undefined)	18µM*	i	.	i	6%	-7%
SMILES	TDP-43 yeast inh	Abeta yeast res	Mito fusion yeast	FUS yeast rescue	aSyn yeast inh	ERG Ets-DNA blk
CCc1ccc(NC(=O)CN2CCN(Cc3ccccc3)S2(=O)=O)cc1	23%	i	.	i	.	0%
Cc1nc2ccc(C(=O)Nc3ccccc3Cl)cc2s1	11µM*	i	-1%	i	0%	-14%
Cc1cc(C)c(C#N)c(SCC(=O)c2ccccc2)n1	-9%	i	?	i	-6%	5%
Fc1ccc(N2CCN(c3ncnc4c3nc3n4CCCCC3)CC2)cc1	13%	i	.	i	.	11%
O=C1CSC(c2ccc(Cl)c(Cl)c2)N1c1nccs1 (centres undefined)	14µM*	i	12%	i	1%[1.84 µM]	-2%
N#C/C(=C\c1ccccn1)c1nc2ccccc2s1	18µM*	?	20%	i	13%	39%
NC(=S)Nc1cccc(Cl)c1	-4%	i	-3%	i	6%	4%
CCCCCC(=O)NC(=S)Nc1cccc(C(C)=O)c1	-14%[0.397 µM]	8.9µM*	-2%	i	4%	-4%
Cc1nc2c(OCc3ccc(C(F)(F)F)cc3)cccn2c1N(C)C(=O)CCC1CCCC1	-75%	i	.	22µM*	-41%	.
O=C(CCNc1cc(Cl)cc(Cl)c1)c1ccco1	16µM*	i	-10%	i	16%	0%
C=C1NN(Cc2ccccc2)C(=O)N1c1ccc(OCc2ccccc2)cc1	.	.	.	.	3%	.
COc1ccc(Nc2nc(-c3cccc(OC)c3O)nc3ccccc23)cc1	18µM*	i	18%	?	3%	4%
CCCCOc1ccc(C(N)=O)cc1	.	.	.	.	3%	.
COc1ccc(C)cc1NC(=O)Cn1nc(N2CCN(c3ccccc3OC)CC2)ccc1=O	1%	i	.	i	.	-2%
